Bioassay records from PubChem BioAssay.
Most compounds without a hit are left out; they make up all but 0.86% or so of the library.
TAR Tat displ: HIV-1 TAR-Tat binding disruption; 100,000 tested, 0.6% active; HIV-1 TAR RNA, Tat peptide displacement FRET; hits give high values; AID 1259389; z-score (concentration not given with the values); active means z-score of 3 or more in at least 2 runs
CDC25B-CDK2 inh: human CDC25B-CDK2/CyclinA binding inhibition | 94,000 tested, 0.72% active | P30305+P24941 | z-score (no concentration beside the values) | HTRF CDC25B-CDK2/CyclinA binding, anti-His/anti-Flag; hits give high values | AID 1259370; in the data active means z-score above about 3.2
* hit, by the source's call; x = not tested or not shown.

SMILES	TAR Tat displ	CDC25B-CDK2 inh
CC1SCC(=NOC(=O)Nc2ccc(Cl)cc2)CS1 (stereo unspecified)	x	-1.5
CCOC(=O)c1cc(CO)cc(C(=O)OCC)c1	x	-2
CCc1cc2c(N(C)C3CCCCC3)ncnc2s1	0.61	x
CCOC(=O)c1nc2ccccc2nc1C	1.5	x
O=C(CS(=O)(=O)c1ccc2c(c1)S(=O)(=O)N=CN2)Nc1ccc(F)cc1Cl	1.2	x
CC1=NS(=O)(=O)c2cc(S(=O)(=O)N3CCN(c4cccc(Cl)c4)CC3)ccc2N1	-0.23	-0.49
O=C(O)CSc1cccc2cccc(C(=O)O)c12	1.1	0.74
O=C(Nc1nnc(SCc2cc(=O)n3ccsc3n2)s1)C1CCCCC1	0.66	x
O=S(=O)(c1ccc(N2CCOCC2)nc1)N1CCN(c2c(Cl)cncc2Cl)CC1	x	-1.4
COc1ccc(O)c(-c2nc3c(c(=O)[nH]2)Cc2c(CO)cnc(C)c2O3)c1	11*	2
O=C(CCCc1nc(-c2cccs2)no1)Nc1ccc(Cl)cc1	0.88	-0.57
CC(C)NS(=O)(=O)c1cc2c3c(c1)CC(=O)N3CCC2	1.1	x
O=C(Nc1ccc(O)c(-c2nc3ccccc3o2)c1)c1cc2ccccc2o1	x	-5.3
CCCNC(=O)c1cc2oc3ccccc3c2n1C	0.61	-1.9
CCN(CC)c1ccc(NS(=O)(=O)c2cc3[nH]c(=O)c(=O)[nH]c3cc2C)c(C)c1	14*	x
CC1CCCC(NC(=O)C2(C)Cn3c(cc4occc43)C(=O)N2Cc2ccco2)C1C (stereo unspecified)	4.2	x
Oc1cc(O)cc(/C=C/c2ccc(O)c(O)c2)c1	37*	1.7
Cn1c(=O)n(Cc2ccccc2F)c(=O)c2c1nc1n2CCN1Cc1ccco1	4.7*	x
CCc1nn(CCCC(=O)N2CCN(c3ccc(Cl)cc3)CC2)c(=O)c2cc3occc3n12	-0.41	-1.9
Cc1nc2cc(Nc3nnc(-c4ccc(Cl)cc4)c4ccccc34)ccc2n1C	x	14*
CCOc1ccc(C2/C(=C(/O)c3ccc(C)cc3)C(=O)C(=O)N2c2cccnc2)cc1 (stereo unspecified)	-0.47	0.11
Cc1ccc(Cl)c2c1NC(=O)C2(O)CC(=O)c1ccccc1 (stereo unspecified)	0.17	17*
CCC(=O)N1c2ccc(C)cc2C(=C2SC(C(=O)OC)=C(C(=O)OC)S2)C(=S)C1(C)C	1	0.15
CC(=O)Oc1cc(-c2coc3cc(OC(C)=O)c(OC(C)=O)c(OC(C)=O)c3c2=O)cc(OC(C)=O)c1OC(C)=O	25*	x
CCC(C(=O)Nc1cccc(Cl)c1)n1nc(C)c2sc3ccccc3c2c1=O (stereo unspecified)	13*	0.04
SMILES	TAR Tat displ	CDC25B-CDK2 inh
CCCCc1nn2c(=O)cc(CSc3n[nH]c(N)n3)nc2s1	0.04	x
Cc1ccc(C)c(NC(=O)c2cc(=O)c3c(C)cc(C)cc3o2)c1	-0.27	0.48
CCOC(=O)N1CCc2c(sc3c2C(=O)NC(c2ccc(OC)cc2)N3)C1 (stereo unspecified)	-2.8	16*
CC(C)c1ccc(-c2cc3c(Cl)nccn3n2)cc1	3.1	-1.5
Cc1oc2ncnc(N3CCOCC3)c2c1C(=O)N1CCCCC1c1cccnc1 (stereo unspecified)	0.24	x
Cc1ccc2[nH]c3c(=O)n(CCN4CCCCC4C)cnc3c2c1 (stereo unspecified)	1	-1.3
COc1ccc(Br)cc1CNC(=O)Cn1nc(C)n2c(cc3occc32)c1=O	1.1	12*
COc1cc2nc(Nc3ccc(F)cc3)nc(N)c2cc1OC	1.6	13*
Oc1ccc(-c2nc(-c3cccs3)c(-c3cccs3)[nH]2)cc1	-0.61	19*
O=C(Nc1ccc2c(c1)C(=O)c1ccccc1C2=O)c1ccccc1	x	-0.85
CC(Cc1ccco1)NC(=O)c1cc2ccccn2n1 (stereo unspecified)	0.37	x
CCOc1ccc2ncc(S(=O)(=O)c3ccccc3)c(N3CCCCC3)c2c1	-0.35	-0.61
CCN(CC)S(=O)(=O)N(CC(=O)O)CC(=O)O	0.75	x
CN(CC(=O)Nc1ccc(Cl)cc1)S(=O)(=O)c1ccc2c(c1)CCC(=O)N2	x	-0.66
O[C@H]1C=C2CCN3Cc4cc5c(cc4C(C23)[C@@H]1O)OCO5 (stereo partly specified)	20*	x
COC(=O)c1sccc1NC(=O)c1cccs1	x	6.7*
CC1=C(c2ccc(C)c(C)c2)S(=O)(=O)N=C1N1CCC(C(=O)N2CCCC(C)C2)CC1 (stereo unspecified)	2	-1.4
O=C1c2ccccc2-c2onc3c(N4CCCCC4)cc(NCCN4CCOCC4)c1c23	6.4*	1.9
O=C(O)C1Nc2c(O)cccc2C2C=CCC12 (stereo unspecified)	x	3.8
CCOC(=O)c1c(C)oc2nc(C)nc(NCc3ccc4c(c3)OCO4)c12	-0.61	x
COc1ccccc1C1NC(=O)c2c(sc3c2CCN(C)C3)N1 (stereo unspecified)	-3.1	4.5*
CSc1cccc(NS(=O)(=O)c2ccc(CN3C(=O)c4cccnc4C3=O)s2)c1	0.31	x
COCCn1c2c(c(=O)[nH]c1=O)C(c1ccc(SC)cc1)C1=C(N2)c2ccccc2C1=O (stereo unspecified)	-1.5	-2.5
COC(=O)C1=C(OC(=O)CN2C(=O)CCC2=O)c2ccccc2S(=O)(=O)N1C(C)C	0.12	6.3*
CSc1ccc(CCN2CNc3c(c(=O)n(C)c(=O)n3C)C2)cc1	-0.66	-1.1
SMILES	TAR Tat displ	CDC25B-CDK2 inh
CC(C(=O)NCc1ccco1)n1sc2ccccc2c1=O (stereo unspecified)	3.6*	-1.8
Cc1nc(N2CCOCC2)cc(N2CCN(C(=O)Nc3ccccc3)CC2)n1	0.59	-1.2
O=C1CC(c2ccccc2)Cc2c1cnn2-c1nc2ccccc2s1 (stereo unspecified)	-1.9	-0.95
O=c1cc2nc(-c3ccco3)nc(SCc3cc(=O)n4nc(C5CCCCC5)sc4n3)n2[nH]1	3.3*	x
COc1ccc2c(c1)NC1(CCN(S(=O)(=O)c3ccc4c(c3)oc(=O)n4C)CC1)c1cccn1-2	0.11	x
CCOC(=O)C1=C(C)NC2=C(C(=O)C(C(=O)OCC)C(c3ccc(OC)cc3)C2)C1c1cccs1 (stereo unspecified)	2.1	0.98
CCOC(=O)C1CCN(c2cc(NCCOC)c3c4c(onc24)-c2ccccc2C3=O)CC1	1.3	-1.3
Clc1ccc(OCCCN2CCN(c3cccc4[nH]ccc34)CC2)cc1	x	-2.2
COc1ccc(Br)cc1S(=O)(=O)NCCn1nc(-c2ccc(F)cc2)ccc1=O	-0.35	x
c1ccc2c(OCCCOc3cccc4cccnc34)cccc2c1	x	6.2*
COc1ccc(Br)cc1C1CC(=O)N2CN(Cc3ccco3)CSC2=C1C#N (stereo unspecified)	-1.3	-0.21
CCN1CCCC1CNS(=O)(=O)c1ccc2c(c1)C(C)(C)C(=O)N2C (stereo unspecified)	0	x
Cc1ccc(NC(=S)C(C#N)C(=O)Nc2ccccc2C)c(C)c1 (stereo unspecified)	x	-1.1
